The results in this text go back to PubChem BioAssay AID588726 (The Scripps Research Institute Molecular Screening Center, 2011).

Structures are written as SMILES. Out of some 360,000 compounds screened, about 8,200 (2.3%) were called active. Rule as the data show it: active = inhibition above about 27%; inactive = the rest. The list comes from a sample in which actives are over-represented; it also holds similar structures and randomly drawn compounds.

As usually defined, the inhibition is the change of the read-out against control, counted positive when it falls.

Chain of Fructose-bisphosphate aldolase (Mycobacterium tuberculosis (strain ATCC 25618 / H37Rv)) (P9WQA3 whole entry, looked up): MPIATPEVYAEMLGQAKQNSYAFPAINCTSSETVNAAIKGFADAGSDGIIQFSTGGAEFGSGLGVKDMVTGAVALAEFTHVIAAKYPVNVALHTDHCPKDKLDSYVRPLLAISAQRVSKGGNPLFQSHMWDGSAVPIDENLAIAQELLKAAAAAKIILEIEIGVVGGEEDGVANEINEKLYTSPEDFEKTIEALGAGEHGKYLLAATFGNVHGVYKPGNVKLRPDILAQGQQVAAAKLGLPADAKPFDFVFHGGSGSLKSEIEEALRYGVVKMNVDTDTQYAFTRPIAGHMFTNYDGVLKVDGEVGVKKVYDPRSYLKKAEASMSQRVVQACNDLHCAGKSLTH

This assay concerns the target Fructose-bisphosphate aldolase (Mycobacterium tuberculosis (strain ATCC 25618 / H37Rv)) (UniProt P9WQA3). The experiment in a line: Mtb FBA enzyme inhibitors, primary screen, biochemical, fluorescence, strain H37Rv (AID 588726).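 Also: 0% = vehicle and 100% = reference inhibitor.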 As to conditions: purified M. tuberculosis FBA, fluorescence read-out, at 1 µM, hits give high values.
Consider `CC1CCCCN1C(=O)CCS(=O)(=O)Cc1ccccc1` (configuration not stated), for which the inhibition is -0.22% (inactive).
The value for `CC(C)n1c(CN2CCN(Cc3ccccc3)CC2)nc2ccccc21` was 3.41% (inactive); that for `O=C(NCc1ccco1)c1ccc([N+](=O)[O-])cc1Cl` was 3.22% (inactive).
Regarding `Cc1cccc(NC(=O)c2ccc3c(=O)n(CC4CCCO4)c(=S)[nH]c3c2)c1` (configuration not stated), the inhibition was -2.72% (inactive).
The value for `CCOc1cc(C2C(C(=O)OC)=CN(C3CCCC3)C=C2C(=O)OC)cc(Br)c1O` was 9.72% (inactive); that for `COc1ccc(CCNC(=O)CSc2nc(C)nc3c2oc2ccccc23)cc1OC` was 0.84% (inactive); that for `CCOC(=O)[C@H]1[C@H]2COc3ccc(C)cc3[C@@H]2N2C(=O)CN(Cc3ccc(F)cc3)C(=O)[C@@]12C` was 0.55% (inactive).
Regarding `COc1cccc(NC(=O)CN(C)C(C)C(=O)Nc2ccc(C#N)cc2)c1` (configuration not stated), the inhibition is 1.24% (inactive).
As for `Cc1cc(C(=O)CC#N)c(C)n1-c1c(C)n(C)n(-c2ccccc2)c1=O`, the figure is 2.39% (inactive); as for `COc1ccc(CCN2CC(C(=O)OCC(=O)NCc3ccccc3Cl)CC2=O)cc1OC` (configuration not stated), -0.32% (inactive).
As to `NC(=O)CCN1CCN(S(=O)(=O)/C=C/c2ccccc2)CC1`, the inhibition is 1.59% (inactive).
As for `CCc1ccc(N2CC(C(=O)NC3=NCCS3)CC2=O)cc1` (configuration not stated), the figure is 4.59% (inactive); as for `CC(=O)Nc1ccc2nc(NC(=O)CS(=O)(=O)c3ccc(F)cc3)sc2c1`, 1.63% (inactive).
Regarding `COc1ccc(C2NC(=O)c3ccccc3N2)cc1` (configuration not stated), the inhibition was 67% (active).
On to `CCOC(=O)c1c(-c2ccccc2)oc2ccc(OC(=O)N(C)C)cc12`, for which the inhibition is 38.7% (active).
With `CC(=O)c1cccc(-n2nnnc2SCC(=O)NNC(=O)C2CCCCC2)c1`, the inhibition is 3.69% (inactive).
In the case of `O=C(c1cc(-c2ccco2)nc2ccccc12)N(Cc1nnc(-c2ccc(Cl)cc2)o1)C1CC1`, the inhibition is 46.8% (active).
As for `COc1ccc(N2CCN(C(=O)CSc3nnc4ncccn34)CC2)cc1`, the figure is -2.52% (inactive); as for `O=C(c1ccccc1[N+](=O)[O-])N1CCC2(CC1)OCCO2`, 0.71% (inactive).
The value for `CCOC(=O)C1CCN(C(=O)Cn2cc(C#N)c3ccccc32)CC1` was 1% (inactive); that for `O=C1CCc2cc(S(=O)(=O)Nc3ccc(C(F)(F)F)cc3)cc3c2N1CC3` was 6.49% (inactive); that for `COc1ccc(C2CC(c3cccs3)=NN2c2ccc(F)cc2)cc1OC` (configuration not stated) was 27.2% (active).
As to `CC1CCc2c(c3ccccc3[nH]c2=O)O1` (configuration not stated), the inhibition was -0.34% (inactive).
Regarding `CC(CN1CCOCC1)c1ccccc1` (configuration not stated), the inhibition was -0.87% (inactive).
The value for `O=c1[nH]cccc1-c1nc2ccccc2n1Cc1ccc(Cl)cc1` was 187% (active); that for `CN1C(C(=O)NCC2CC2)CC2Cn3c(nc4ccccc43)C21` (configuration not stated) was -0.07% (inactive); that for `COc1ccc(S(=O)(=O)Nc2ccc3oc(C)c(C(C)=O)c3c2)cc1` was 0.55% (inactive).
